Laboratory results: publication PMC5540273 (PLoS ONE, 2017)

Key:
Details in all cases: concentration: 1 μM, replicates: in singlicate; n = 1
PLK2 = tested on: PLK2
PLK3 = tested on: PLK3
PLK4 = tested on: PLK4
PRKCD = tested on: PRKCD
PRKCE = tested on: PRKCE
PRKCH = tested on: PRKCH
PRKCI = tested on: PRKCI
PRKCQ = tested on: PRKCQ
PRKD1 = tested on: PRKD1
PRKD2 = tested on: PRKD2
PRKD3 = tested on: PRKD3
PRKG1 = tested on: PRKG1
PRKG2 = tested on: PRKG2
PRKR = tested on: T1, PRKR
T1 construct: gene EIF2AK2

PRKX = tested on: PRKX
PRP4 = tested on: PRP4
PYK2 = tested on: T2, PYK2
T2 construct: gene PTK2B

QSK = tested on: QSK
RAF1 = tested on: RAF1
RET = tested on: RET
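Further: KINOMEscan kinase panel screen.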

SMILES | %Inh (PLK2) | %Inh (PLK3) | %Inh (PLK4) | %Inh (PRKCD) | %Inh (PRKCE) | %Inh (PRKCH) | %Inh (PRKCI) | %Inh (PRKCQ) | %Inh (PRKD1) | %Inh (PRKD2) | %Inh (PRKD3) | %Inh (PRKG1) | %Inh (PRKG2) | %Inh (PRKR) | %Inh (PRKX) | %Inh (PRP4) | %Inh (PYK2) | %Inh (QSK) | %Inh (RAF1) | %Inh (RET)
Cl.O=C(Nc1ccc(Oc2ccc3[nH]c(NC(=O)c4ccco4)nc3c2)cc1)Nc1cc(C(F)(F)F)ccc1F [GW683134] | 0% | 0% | 0% | 4% | 0% | 0% | 0% | 9% | 0% | 0% | 37% | 12% | 0% | 0% | 20% | 27% | 10% | 0% | 94.7% | 99.9%
COC(=O)Nc1nc2ccc(Oc3ccc(CC(=O)Nc4cc(C(F)(F)F)ccc4F)cc3)cc2[nH]1 [GW680903] | 0% | 0% | 0% | 0% | 9% | 0% | 17% | 0% | 0% | 0% | 18% | 0% | 0% | 0% | 2% | 32% | 0% | 0% | 86% | 97.7%
Nc1ncnc2scc(-c3ccc(NC(=O)Cc4cc(F)ccc4F)cc3)c12.O=C(O)C(F)(F)F [SB-731254-M] | 66% | 47% | 35% | 27% | 2% | 34% | 43% | 3% | 0% | 0% | 14% | 0% | 0% | 15% | 14% | 26% | 21% | 32% | 10% | 23%
COc1cc(Nc2nccc(N3CCC(NS(=O)(=O)c4ccc(NC(C)=O)cc4)CC3)n2)cc(OC)c1OC [GSK1379825] | 0% | 29% | 27% | 0% | 14% | 35% | 19% | 26% | 0% | 0% | 0% | 5% | 0% | 0% | 15% | 18% | 37% | 20% | 60% | 30%
O=C(Nc1n[nH]c2nc(-c3cccc(O)c3)ccc12)C1CC1 [SB-711805] | 11% | 14% | 31% | 1% | 83% | 0% | 13% | 0% | 0% | 20% | 0% | 21% | 35% | 100% | 0% | 0% | 11% | 18% | 6% | 0%
CCOc1nccc(-c2c(-c3ccc(F)cc3)ncn2C2CCNCC2)n1 [SB-249175] | 24% | 23% | 26% | 20% | 5% | 100% | 5% | 10% | 38% | 35% | 19% | 0% | 12% | 16% | 0% | 0% | 16% | 20% | 19% | 32%
CN(c1ccc2c(c1)nc(NCc1ccccc1)n2C)c1ccnc(Nc2ccc(CS(C)(=O)=O)cc2)n1.Cl [GW811603] | 0% | 79% | 62% | 100% | 36% | 0% | 0% | 0% | 0% | 0% | 0% | 3% | 4% | 1% | 0% | 22% | 21% | 0% | 97.5% | 99.9%
Cc1ccccc1CC(=O)N1CCc2cc(-c3cn(C)c4ncnc(N)c34)ccc21 [GSK2603346] | 2% | 0% | 0% | 0% | 0% | 51% | 22% | 35% | 18% | 0% | 0% | 0% | 0% | 0% | 0% | 0% | 0% | 4% | 0% | 36%
